S1P2_agonist: agonists of human S1P2 receptor; O95136; S1P2-expressing cell line, agonist reporter read-out; activation, % at 4.5 µM; 97,000 tested, 0.46% active; AID 729; in the data active = activation above about 16%;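 note: 0% = vehicle low control and 100% = maximal reference agonist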
S1P2_antag: blocks the human S1P2 receptor | AID 736 | O95136 | 97,000 tested, 0.21% active | cell-based S1P2 antagonist assay, inhibition at 5 uM | inhibition, % at 5 µM; in the data active = inhibition above about 45%;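 note: CRE beta-lactamase reporter cells expressing human S1P2 stimulated with S1P; 0% = agonist at EC80 alone and 100% = agonist plus reference antagonist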
GALR2_blocker: antagonists of human galanin receptor 2 (GALR2); O43603; GALR2-expressing cells, antagonist mode; inhibition, % at 4 µM; 140,000 tested, 0.39% active; AID 828;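 note: cells stimulated with galanin 1-16 at roughly its EC80; 0% = agonist challenge control and 100% = basal control without agonist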
Target sequence (O43603 whole entry, looked up): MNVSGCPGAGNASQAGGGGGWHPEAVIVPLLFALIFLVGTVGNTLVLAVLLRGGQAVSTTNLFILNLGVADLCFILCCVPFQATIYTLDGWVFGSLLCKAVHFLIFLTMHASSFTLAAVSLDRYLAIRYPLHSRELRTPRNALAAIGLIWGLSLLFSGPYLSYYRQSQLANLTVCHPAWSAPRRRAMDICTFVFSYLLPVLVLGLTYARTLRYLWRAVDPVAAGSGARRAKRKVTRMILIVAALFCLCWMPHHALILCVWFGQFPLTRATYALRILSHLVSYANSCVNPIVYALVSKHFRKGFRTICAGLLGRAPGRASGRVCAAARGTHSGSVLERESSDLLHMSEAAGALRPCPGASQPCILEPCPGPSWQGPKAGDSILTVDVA
GALR2_agonist: activates the human galanin receptor 2; GALR2-expressing cells, agonist activation read-out; 140,000 tested, 0.48% active; O43603; activation, % (no concentration beside the values); in the data active = activation above about 5%, passing the limit was not always enough;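 note: 0% = vehicle buffer wells and 100% = reference agonist at full effect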
DAT_uptake_mod: changed human dopamine transporter uptake under cocaine IC80 | Q01959 | LLC-PK1 hDAT cells, [14C]-dopamine uptake with cocaine IC80; actives deviate in either direction | B-score at 10 µM | 110,000 tested, 1.3% active;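 active = Z score or B-score, a plate-position-corrected score, falls beyond the plate's 99.7% confidence bounds, in either direction; inactive = both scores lie inside the 99.7% bounds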;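 note: scored against the spread of the other compound wells on the same plate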
GALR2_agon_conf: GALR2 (human) agonism confirmed; GALR2-expressing cells, agonist activation; shares compounds with GALR2_agonist; AID 864; 460 tested, 10% active; activation, % at 5.6 µM; in the data active = activation above about 8.4%;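 note: 0% = buffer-only vehicle wells and 100% = full reference agonist response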
BLA_activ_ctr: counter-screen for GALR2 agonists: beta-lactamase reporter activators; shares compounds with GALR2_agonist; 460 tested, 10% active; AID 865; activation, % at 5.6 µM; CHO NFAT-bla reporter, beta-lactamase FRET activation;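 active = activation above the screen-wide mean activation plus 3 SD, cut at about 8% in these data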;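 note: 0% = DMSO with PBS wells and 100% = thapsigargin positive control wells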
GALR2_blk_conf: confirmation of human galanin receptor 2 (GALR2) antagonists; shares compounds with GALR2_blocker; GALR2-expressing cells, antagonist mode, inhibition; inhibition, % at 4 µM; 480 tested, 60% active;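 note: cells stimulated with galanin at about its EC80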
BLA_inhib_ctr: counter-screen for GALR2 antagonists: beta-lactamase reporter inhibitors; shares compounds with GALR2_blocker; CHO NFAT-BLA reporter, beta-lactamase FRET, thapsigargin-stimulated; inhibition, % at 4.2 µM; 480 tested, 36% active;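 active = inhibition above the mean inhibition across tested compounds plus 3 SD, cut at about 27% in these data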;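 note: 0% = 500 nM thapsigargin stimulated wells and 100% = unstimulated BSA only wells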
Numbers without * were called inactive; x = not tested or not shown; ! = not active in a repeat. Only some compounds are listed: those with a hit (about 2.1% of all), similar ones and a draw of the others. Cut-off read from the data, not from the text of the source, unless noted: active = inhibition above about 27%; inactive = the rest.

SMILES S1P2_agonist S1P2_antag GALR2_blocker GALR2_agonist DAT_uptake_mod GALR2_blk_conf BLA_inhib_ctr others
CN1CC[C@@H](c2ccc(F)cc2)[C@H](COc2ccc3c(c2)OCO3)C1 x x x x -0.6 x x
CCNCC1(c2ccc(OC)c(OC)c2)CCCC1 -3 5 4 -1 0.39 x x
O=C(COc1ccccc1)N1CCN(Cc2c[nH]c3ccccc23)CC1 x x 16 -1 0.031 x x
COC(=O)C[C@]1(C(=O)OC)CN(C#N)N(c2ccc(Cl)cc2)C12c1ccccc1-c1ccccc12 -7 36 40* -3 -0.76 44* 32*
CN1C2CCC1/C(=C/c1ccccn1)C(=O)/C2=C\c1ccccn1 x x 102* -3 x 102* 105*
C=CCN1C(=O)NC(=O)/C(=C/c2cccn2C)C1=O -3 -1 10 -1 -1.5 x x
CN[C@H]1C[C@H]2O[C@@](C)([C@H]1OC)n1c3ccccc3c3c4c(c5c6ccccc6n2c5c31)C(=O)NC4 x x 104* -4 -1.5 105* 108*
NCC1(c2ccc3c(c2)OCCO3)CCCC1 -3 -12 9 -1 0.59 x x
O=c1cc(C(F)(F)F)c2cc3c4c(c2o1)CCCN4CCC3 -4 36 36* 9 0.78 32* 44* GALR2_agon_conf=2;BLA_activ_ctr=-1
Cc1cccc(N2CCc3c2nc2ccccc2c3N)c1 -7 24 31*! -3 0.012 36* 11
Cc1cccc(-n2c(O)c(C=NCc3cccnc3)c(=O)[nH]c2=O)c1C -5 2 4 -1 -0.51 x x
C=CCNC(=O)c1c(N)n(Cc2ccco2)c2nc3ccccc3nc12 18* -15 -19 6.4* -0.16 x x
Cn1cccc1/C=C1/C(=O)NC(=O)N(Cc2ccccc2)C1=O x x 29* 0 x 36* 66*
O=P1(NCc2ccco2)COc2ccccc2OC1 -6 24 6 -1 -2.3 x x

Bioassay records as filed in PubChem.
